Methyltransferases: Primary Screen for Target Class Profiling of Small Molecule Inhibitors of Methyltransferases | AID 1745853, 2022 | purified enzyme, MTase-Glo SAH luminescence; stronger effect = lower value | calls only at 40 µM | actives 3.9% (n = 25,000); call rule not given here
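Each enzyme was reacted with SAM and its substrate, with compounds tested once at 40 uM; SAH formed was read by MTase-Glo luminescence.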
Large screens that a line does not name were inactive; ! = not active in a repeat. The full list was thinned out, with hits kept by preference.

Cc1ccc(Cn2c(=O)c3ccccc3n3c(=O)n(CC(=O)Nc4ccccc4F)nc23)cc1	none
COc1cccc(CN2C(=O)c3ccc(-c4ccco4)n3CC2(C)C(=O)NC2CCCC2)c1 (stereo not drawn)	none
Cc1ccc(CNS(=O)(=O)c2ccc3[nH]c(=O)[nH]c3c2)cc1	none
Cc1nc(N=Nc2cc(S(=O)(=O)O)c3cc([N+](=O)[O-])cc(S(=O)(=O)O)c3c2)c(COP(=O)(O)O)c(C=O)c1O	Methyltransferases active
CCOCCCNC(=O)C1c2c(n(C)c3ccccc23)SCC(=O)N1c1ccc(C(=O)OCC)cc1 (stereo not drawn)	none
C=C1C(=O)O[C@@H]2C=C(COC(C)=O)CC/C=C(\CO)CC[C@@H]12	Methyltransferases active
CC(=O)Nc1c2n(c3ccc(F)cc13)CC(C)(C(=O)NC1CCCC1)N(Cc1cccnc1)C2=O (stereo not drawn)	none
C=C1C(=O)O[C@@H]2/C=C(\CO)CC/C=C(/C=O)C[C@@H](O)[C@@H]12	Methyltransferases active
Cc1nn2c(SCC(=O)Nc3cccc(Cl)c3)nnc2[nH]c1=O	none
CC(C)NC(=O)c1ccc2c(=O)n(C(C)C)c3nn(Cc4ccccc4)c(=O)n3c2c1	none
COc1ccc(-c2cc3n(n2)CC(C)(C(=O)NCc2ccccc2)N(Cc2ccc(OC)cc2OC)C3=O)cc1 (stereo not drawn)	none
COc1ccc(OC)c(CCN2C(=O)c3cc4ccccc4n3CC2(C)C(=O)NCc2ccccc2OC)c1 (stereo not drawn)	none
CCOc1ccccc1NC(=O)N1CCn2c(C)ccc2C1CC (stereo not drawn)	none
Cc1cnc(C2CCOCC2)n1C1CCCN(S(=O)(=O)c2ccccc2)C1 (stereo not drawn)	none
CC(=O)c1c(C)c2cnc(Nc3ccc(N4CCNCC4)cn3)nc2n(C2CCCC2)c1=O	none
CCCn1c(=O)c2ccc(C(=O)NC(C)CC)cc2n2c(SCC(=O)Nc3cccc(C)c3)nnc12 (stereo not drawn)	none
C=C1C(=O)O[C@@H]2/C=C(\CO)CC/C=C(/C=O)C[C@H](O)[C@@H]12	Methyltransferases active
Cc1ccc(C(N)=O)cc1Nc1nccc(-c2cn(C(C)C)c3cnccc23)n1	Methyltransferases active
CC1(COCC2CC2)COc2ccc(C(=O)Nc3cccc([S+](C)(=O)[O-])c3)cc2N1 (stereo not drawn)	none
Cc1cnc(-c2cccnc2)n1C1CCN(S(=O)(=O)c2ccc3c(c2)OCCO3)CC1	none
CNC(=O)c1ccccc1Nc1nc(Nc2ccc(N3CCNCC3)cc2)ncc1Cl	Methyltransferases active
Cc1ccc(NC(=O)CSc2nnc3n(CCCOC(C)C)c(=O)c4ccccc4n23)c(C)c1	none
Cc1ccc(C)c(N2C(=O)c3cc(-c4ccco4)nn3CC2(C)C(=O)NC2CCCCC2)c1 (stereo not drawn)	none
Cc1c(OCC(F)(F)F)ccnc1CS(=O)c1nc2ccccc2[nH]1 (stereo not drawn)	Methyltransferases active
CC(C)CCNC(=O)C1(C)Cn2nc(C(=O)NCc3ccccc3)cc2C(=O)N1C (stereo not drawn)	none
O=C(/C=C/c1ccc(O)cc1)O[C@@H]1C[C@@](O)(C(=O)O)C[C@@H](O)[C@@H]1O	none
COc1cccc(OCCCN)c1-c1cc(Nc2cnc(C#N)cn2)n[nH]1	none
CNC(=O)[C@@H]1C[C@H](n2cc(CNS(=O)(=O)c3cc(C)ccc3F)nn2)CN1	none
CC1CCC2(C(=O)OC3OC(CO)C(O)C(O)C3O)CCC3(C)C(=CCC4C5(C)CC(O)C(O)C(C)(C(=O)O)C5CCC43C)C2C1(C)O (stereo not drawn)	none
COc1ccccc1CNC(=O)C1(C)Cn2nc(-c3ccccc3)cc2C(=O)N1c1ccc(F)cc1C (stereo not drawn)	none
Cc1cnc(CC2CCCN(S(=O)(=O)c3ccccc3)C2)n1CC1CC1 (stereo not drawn)	none
CCCn1c(=O)c2ccc(C(=O)NC(C)CC)cc2n2c(SCC(=O)Nc3ccc(C)cc3)nnc12 (stereo not drawn)	none
CC1(C(=O)N2CCCC2)CCC(=O)N1CCc1ccccc1Cl (stereo not drawn)	none
O=C(NCc1ccccc1Cn1cccn1)c1ccc2cccc(F)c2n1	none
Cc1ccc2c(c1)c(-n1cccc1)c1n2CC(C)(C(=O)NC2CCCC2)N(Cc2ccccn2)C1=O (stereo not drawn)	none
Cc1noc2c(NCCN3CCOCC3)cc(-c3ccsc3)nc12	none
N[C@@H](Cc1cc(I)c(Oc2ccc(O)c(I)c2)c(I)c1)C(=O)O	Methyltransferases active!
COc1nccc(N2CCC(CC(=O)N3CCN(C(C)=O)CC3)CC2)n1	none
COc1cc(NC(=O)CSc2nnc3n(CCC(C)C)c(=O)c4ccccc4n23)cc(OC)c1	none
COc1cccc(C(=O)NCCN2CCN(c3ccc(Cl)cc3)CC2)c1	none
Cc1ccc(Cn2c(=O)c3ccccc3n3c(SCc4ccccc4)nnc23)cc1	none
C=C1C(=O)OC2C3=C(C)C(=O)CC3C(C)CC(O)C12 (stereo not drawn)	none
O=C(O)c1ccc(O)c2ncc(N3CCCN(CCc4cccc5ccccc45)CC3)cc12	Methyltransferases active
N#Cc1cnc2c(Cl)cc(NCc3cn(CCN4CCCCCC4)nn3)cc2c1Nc1ccc(F)c(Cl)c1	Methyltransferases active
CC1(C(=O)NC2CCCCCC2)Cn2c(cc3sccc32)C(=O)N1Cc1ccccn1 (stereo not drawn)	none
Cc1cnc(C2CC2)n1C1CCCN(C(=O)c2ccoc2)C1 (stereo not drawn)	none
CC1CCC2(C(=O)OC3OC(CO)C(O)C(O)C3O)CCC3(C)C(=CCC4C5(C)CCC(O)C(C)(CO)C5CCC43C)C2C1(C)O (stereo not drawn)	none
COC(=O)c1ccc(OC)c(CN2CC(=O)N(Cc3ccc(F)cc3)c3ccccc3S2(=O)=O)c1	none
C[C@@H]1O[C@@H](O[C@@H]2CO[C@@H](O[C@H]3CC[C@@]4(C)C(CC[C@]5(C)C4CC=C4[C@@H]6CC(C)(C)CC[C@]6(C(=O)O[C@@H]6O[C@H](CO)[C@@H](O)[C@H](O)[C@H]6O)CC[C@]45C)[C@]3(C)CO)[C@H](O)[C@H]2O[C@@H]2O[C@H](CO)[C@@H](O)[C@H](O)[C@H]2O)[C@H](O)[C@H](O)[C@H]1O (stereo partly drawn)	none
CC(C)CCn1c(=O)c2ccccc2n2c(CCC(=O)NCCCOC(C)C)nnc12	none
CCCn1c(=O)c2ccc(C(=O)NC3CCCCC3)cc2n2c(=O)n(CC(=O)NC(C)(C)C)nc12	none
CC1CCN(S(=O)(=O)c2ccc3c(ccn3CC(=O)NCc3ccc(F)cc3)c2)CC1	none
CCc1ccc(-c2cc3n(n2)CC(C)(C(=O)NC2CCCCC2)N(CCN(C)C)C3=O)cc1 (stereo not drawn)	none
CN1CCN(c2ncnc3c2CN(C2CCCCC2)C(=O)CN3C)CC1	none
Cc1ccc(CNC(=O)C2(C)Cn3nc(C(=O)NCCCc4ccccc4)cc3C(=O)N2C)cc1 (stereo not drawn)	none
O=C(Cn1c(=O)oc2cc(S(=O)(=O)NCc3ccccc3)ccc21)N1CCCCC1	none
CCOC(=O)c1ccc2c(c1)[C@@H]1C=CC[C@@H]1[C@H](c1ccccc1OCc1ccccc1)N2	none
CC1CCN(CCCNC(=O)CCc2nnc3n(Cc4ccccc4Cl)c(=O)c4ccccc4n23)CC1	Methyltransferases active
Cc1ccc(NC(=O)CSc2nnc3n(CC(C)C)c(=O)c4ccccc4n23)cc1C	none
Cc1ccc(NC(=O)Cn2c(=O)oc3cc(S(=O)(=O)N4CCCCC4)ccc32)cc1C	none
O=C(CSc1nnc2n(CCc3ccccc3)c(=O)c3ccccc3n12)Nc1ccc2c(c1)OCO2	none
CCOC(=O)c1ccc(N2C(=O)Cn3cccc3C2C(=O)NC2CCCCC2C)cc1 (stereo not drawn)	none

Bioassay records as filed in PubChem.
